Records with an inconclusive call do not appear. Active and inactive are the calls of the source. Calls follow the shape of the dose curve; as a rule, active = well fitted curve in the direction sought with a large enough effect; inconclusive = small, poorly fitted or top-dose-only effect, or another doubt; inactive = no such curve, though single readings can be large or run the other way.
Biological target: Runt-related transcription factor 1 (Homo sapiens) + Core-binding factor subunit beta (Homo sapiens) (UniProt Q01196+Q13951)
Experiment: qHTS Assay for Compounds Blocking the Interaction Between CBF-beta and RUNX1 for the Treatment of Acute Myeloid Leukemia: SAR for Probe
Conditions: AlphaScreen CBFb-His/RUNX1-biotin binding, biochemical; series mostly up to 136 µM; activity change, negative = inhibition: at the top concentration
From the text: NIH Chemical Genomics Center [NCGC] NIH Molecular Libraries Probe Production centers Network [MLPCN] MLPCN Grant: X01MH083259-01 Assay Submitter (PI): Paul Liu NCGC Assay Overview: Core Binding Factor (CBF) abnormalities are associated with 20-25% of all acute myeloid leukemias (AML), of which 5-10% are further sub classified as acute myelomonocytic leukemia with eosinophilia, also known as M4Eo in the FAB classification scheme. This subtype of leukemia is usually associated with chromosome 16 inversion (p13:q22). Chromosome 16 inversion results in formation of the fusion oncogene CBFB-MYH11, which encodes the fusion protein CBF-beta-SMMHC. […] It has been hypothesized that the interference of CBF-beta and RUNX1 binding could have therapeutic implications for patients with CBF mediated leukemias. We developed a CBF-beta and RUNX1 binding assay in AlphaScreenTM format and optimized it for high throughput screening to search for inhibitors. The goal of this project is to screen MLPCN's compound collection (MLSMR) for identifying the inhibitors of the interaction between CBF-beta and RUNX1 proteins as research probes. If these probes work well in the animal models, the ultimate goal of this project is to development a new drug treatment for this disease. This assay can not be used to assess how apparent inhibitors interfere with protein binding, and whether inhibitors specifically bind to either protein. Disruption of this protein-protein interaction, through any mechanism, is the intended target activity. The present data set was run to confirm the activity of analogs to the probe in the primary screening assay.
NCGC Assay Protocol Summary: Step, Parameter, Description (1) Reagent, 3 uL CBFb-His/RUNX1-biotin mix incubated together for 20 minutes at room temperature (30 nM each) (2) Compound or control, 23 nL compound stock solution (3) Incubation, 15 minutes at Room temperature (4) Reagent, 1 uL 50 ng each of beads (Nickel beads and streptavidin beads) (5) Incubation, 90 minutes at Room temperature (6) Detection, […], Envision reader in AlphaScreenTM mode Keywords: MLSMR, MLPCN, NIH Roadmap, qHTS, NCGC, Core binding factor, CBF, CBF-beta, Acute myeloid leukemia

Chain of Runt-related transcription factor 1 (Homo sapiens) + Core-binding factor subunit beta (Homo sapiens) (Q01196 whole entry, looked up): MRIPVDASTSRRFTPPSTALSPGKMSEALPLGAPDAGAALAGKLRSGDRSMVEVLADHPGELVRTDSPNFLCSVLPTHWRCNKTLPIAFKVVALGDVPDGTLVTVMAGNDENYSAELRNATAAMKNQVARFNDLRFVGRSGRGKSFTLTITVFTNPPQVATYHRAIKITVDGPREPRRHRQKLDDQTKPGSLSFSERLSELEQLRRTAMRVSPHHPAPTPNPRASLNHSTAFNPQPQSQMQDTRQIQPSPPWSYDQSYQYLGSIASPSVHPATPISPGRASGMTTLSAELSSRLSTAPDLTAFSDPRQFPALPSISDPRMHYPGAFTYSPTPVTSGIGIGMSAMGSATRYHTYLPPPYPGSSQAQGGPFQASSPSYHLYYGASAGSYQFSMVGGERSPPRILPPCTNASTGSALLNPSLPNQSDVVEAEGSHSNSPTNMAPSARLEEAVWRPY
Chain of Runt-related transcription factor 1 (Homo sapiens) + Core-binding factor subunit beta (Homo sapiens) (Q13951 whole entry, looked up): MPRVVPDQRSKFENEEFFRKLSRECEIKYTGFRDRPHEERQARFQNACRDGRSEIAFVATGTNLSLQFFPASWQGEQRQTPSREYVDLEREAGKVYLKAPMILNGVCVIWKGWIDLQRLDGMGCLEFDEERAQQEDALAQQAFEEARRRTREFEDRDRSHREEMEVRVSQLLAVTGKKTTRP

Activity change, negative = inhibition, inactive:
NCCC(=O)Nc1ccc(Cl)cc1C(=O)c1ccc[nH]1 -19.4%
CCC(=O)Nc1ccc(Cl)cc1C(=O)c1ccc[nH]1 -7.27%
C[C@H](N)C(=O)Nc1ccc(Cl)cc1C(=O)c1ccc[nH]1 -16.8%
NCCCC[C@H](N)C(=O)Nc1ccc(Cl)cc1C(=O)c1ccc[nH]1 4.61%
CC(C)[C@H](N)C(=O)Nc1ccc(Cl)cc1C(=O)c1ccc[nH]1 -13.5%

Potency, active:
NCC(=O)Nc1ccc(Cl)cc1C(=O)c1ccc[nH]1 29.6 µM
